Compound activity deposited in PubChem by National Center for Advancing Translational Sciences (NCATS).
An excerpt weighted towards active compounds, which were near 2.8% of everything screened.
ATXN2 expr inh: ATXN2 expression inhibition; HEK-293 ATXN2-luciferase reporter, luminescence, 24 h; Potency, µM (top dose mostly 57 µM), inactives show top-dose activity change, negative = inhibition, actives largely listed as inhibitors; 360,000 compounds, 0.72% hits; also: potency is read from the fitted curve at half-maximal effect; % is scaled to controls: 0 for no effect and ±100 for the full control effect; nearly all actives have a fitted effect of over 55% in size
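ATXN2-luciferase reporter cells (luciferase flanked by upstream and downstream ATXN2 gene portions) were treated 24 h at 37 °C with compounds at up to 57 uM. SteadyGlo luminescence gave expression; GF-AFC fluorescence gave viability.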
CtBP-E1A inh: blocks the CtBP interaction with E1A | AlphaScreen GST-E1A/His-CtBP binding, 1536-well; active compounds read low | activity change, % (concentration not given with the values) | 340,000 compounds, 0.49% hits; in the data active = activity change below about -65%; inconclusive = mostly about -30% to -63%; also: % is scaled to controls: 0 for no effect and ±100 for the full control effect
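Steps: dispense buffer (Tris pH 8.0, NaCl 300 mM, TCEP 1 mM, BSA, Tween 20); add 5X protein mix (GST-E1A, His-CtBP, 125 nM each); pin 23 nL compound; 2 h at 37 °C, dark; add 5X beads (50 ug/mL); 1 h; read.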
S2 tox: viability counter-screen for ATXN expression inhibitors | S2 cells (HEK-293 line with an ATXN2-luciferase reporter) viability, CellTiter-Fluor protease fluorescence, 24 h | Potency, µM (titrated, usually from 56.7 µM), hits mostly cytotoxic | 400,000 compounds, 0.49% hits; also: potency is read from the fitted curve at half-maximal effect; nearly all actives have a fitted effect of over 40% in size
HepG2 viability: kills HepG2 cells in TGF-b inhibitor counter-screen | HepG2 CAGA-GFP viability, ATP luminescence, 18 h | Potency, µM (highest dose often 46.1 µM), for inactives: at the highest dose activity change, negative = cytotoxicity, hits mostly cytotoxic | 410,000 compounds, 0.76% hits | AID 588856; also: potency is read from the fitted curve at half-maximal effect
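HepG2 CAGA-GFP cells (1000/well, DMEM with 1% FBS) received compound, then TGF-beta at 500 pg/mL final, and were incubated 18 hours at 37 degrees C. Viability was read by CellTiter-Glo luminescence. Media-only wells were set as complete cell-killing and DMSO as no toxicity.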
Six1-Eya2 inh: inhibitors of human Six1/Eya2 interaction; Q15475+O00167; AlphaScreen GST-Six1/His-Eya2 binding, biochemical; active compounds read low; activity change, % (concentration not given with the values); 360,000 compounds, 0.56% hits; AID 651725; in the data active = activity change below about -65%; inconclusive = mostly about -30% to -63%; also: % is scaled to controls: 0 for no effect and ±100 for the full control effect
Target sequence (O00167 whole entry, looked up): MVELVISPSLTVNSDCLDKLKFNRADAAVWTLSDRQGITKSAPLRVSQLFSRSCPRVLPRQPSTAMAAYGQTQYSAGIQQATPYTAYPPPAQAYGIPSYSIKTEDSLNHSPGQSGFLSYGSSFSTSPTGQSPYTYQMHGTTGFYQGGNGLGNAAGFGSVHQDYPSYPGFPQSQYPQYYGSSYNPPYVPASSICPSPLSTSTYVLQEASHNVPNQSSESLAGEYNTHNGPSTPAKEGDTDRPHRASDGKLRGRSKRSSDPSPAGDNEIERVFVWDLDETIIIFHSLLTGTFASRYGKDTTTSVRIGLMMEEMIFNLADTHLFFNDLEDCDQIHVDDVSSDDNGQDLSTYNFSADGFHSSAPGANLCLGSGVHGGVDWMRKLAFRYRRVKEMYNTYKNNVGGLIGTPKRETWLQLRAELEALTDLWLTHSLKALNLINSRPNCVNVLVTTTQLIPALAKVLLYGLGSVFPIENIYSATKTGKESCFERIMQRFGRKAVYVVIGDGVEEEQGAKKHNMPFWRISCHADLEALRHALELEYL
Target sequence (Q15475 whole entry, looked up): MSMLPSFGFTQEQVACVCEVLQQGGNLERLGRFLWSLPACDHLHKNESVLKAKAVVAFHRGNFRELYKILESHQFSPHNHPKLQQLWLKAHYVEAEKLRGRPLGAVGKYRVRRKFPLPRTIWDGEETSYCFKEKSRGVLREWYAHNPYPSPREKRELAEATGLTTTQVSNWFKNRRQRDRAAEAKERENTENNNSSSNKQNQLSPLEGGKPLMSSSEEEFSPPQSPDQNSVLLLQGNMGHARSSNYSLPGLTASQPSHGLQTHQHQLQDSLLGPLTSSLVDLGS
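Six1/Eya2 binding was read as AlphaScreen signal after compounds were pinned into GST-Six1 plus His-tagged Eya2 (5X stock 250/500 nM) in pH 8.0 Tris/NaCl/TCEP buffer, beads added, then incubated 1 h, 37 C, dark.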
TGFb inhibitor: inhibitors of TGF-b signaling | 410,000 compounds, 1.2% hits | AID 588855 | Potency, µM (titrated, usually from 46.1 µM), for inactives: at the highest dose activity, negative = inhibition, usual class: inhibitors | HepG2 CAGA-GFP TGF-b/SMAD3 reporter, GFP fluorescence, 18 h; TGF-beta stimulated, 500 pg/mL final; also: potency is read from the fitted curve at half-maximal effect; % is scaled to controls: 0 for no effect and ±100 for the full control effect; nearly all actives have a fitted effect of over 65% in size
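TGF-beta reporter screen: HEPG2 CAGA-GFP, 1% FBS, 500 pg/mL TGF-beta final, 18 h; per-cell GFP summed per well; curves fitted and categorized by class.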
* marks the source's active call; other numbers are inactive results; i = inactive; u = inconclusive; x = no result given; ! = not confirmed by another sample; [ ] = dose if it differs, or a comment. Unless noted, calls follow the shape of the dose curve; as a rule, active = well fitted curve in the direction sought with a large enough effect; inconclusive = small, poorly fitted or top-dose-only effect, or another doubt; inactive = no such curve, though single readings can be large; an effect the other way counts as inactive or inconclusive.

SMILES	ATXN2 expr inh	CtBP-E1A inh	S2 tox	HepG2 viability	Six1-Eya2 inh	TGFb inhibitor
CCOC(=O)c1cccc(NC(=O)Cc2ccc(NC(=O)N3CCCCc4ccccc43)cc2)c1	-15.8%	x	u	-11.5%	x	-27.7%
NC(=O)c1c(NC(=O)c2ccc(N3C(=O)CCC3=O)cc2)sc2c1CCCC2	x	x	i	-37.2%	-68.4*	29.9%
COc1ccc(C2/C=C\CN(S(=O)(=O)CC34CCC(CC3=O)C4(C)C)CC(=O)N2Cc2ccc(F)cc2)cc1 (stereo not drawn)	x	x	x	-0.8%	x	-3.6%
Cc1ccc(F)cc1NC(=O)CCNC(=O)c1ccc([N+](=O)[O-])cc1	-0.6%	0.7	i	6.6%	47.4	-2.7%
Fc1ccc(C(NCCc2ccc(Cl)cc2)c2nnc(-c3ccccc3)o2)c(Cl)c1 (stereo not drawn)	-8.0%	x	i	-6.6%	x	u
Cc1ccc(Cc2c(C)nc3c(-c4ccccc4)c(C)[nH]n3c2=O)cc1	15.8µM*	x	u	-34.9%	x	u
CC1CCN(S(=O)(=O)c2cn(CC(=O)Nc3cccc(C(F)(F)F)c3)c(=O)c3ccccc23)CC1	-28.5%	x	u	-31.9%	x	12.6µM*
COc1cc(OC)c2ccc(=O)oc2c1C(CCN1CCOCC1)c1ccc2c(c1)OCO2 (stereo not drawn)	-7.8%	-0.3	8.91µM*	-26.8%	-1.6	-20.4%
COc1ccc(NC(=O)CCCS(=O)(=O)c2nc(-c3ccc(OC)c(OC)c3)cc(C(F)(F)F)n2)cc1OC	x	x	x	-100.9%	x	2.51µM*
CCc1cc[n+](C2=C([O-])c3ccccc3C(=O)/C2=N\S(=O)(=O)c2cccs2)cc1	u	0.0	u	3.55µM*	u	2.82µM*
Cn1c(=O)c2c3c(sc2n2c(SCC(N)=O)nnc12)CC(C(C)(C)C)CC3 (stereo not drawn)	-10.9%	-14.8	i	12.6µM*	-14.0	0.9%
CO[C@H]1CC[C@@]2(C)[C@@H](CC[C@@H]3[C@@H]2CC[C@@]2(C)[C@H]3C[C@H](C(=O)O)O[C@]23CCCO3)C1	-5.0%	0.4	i	15.8µM*	-1.9	2.3%
Cc1sc2nc(CN(C(=O)c3cccs3)C3CCCC3)[nH]c(=O)c2c1C	12.7%	-8.9	i	-21.4%	-5.6	-17.6%
COc1cccc(Cn2c(=O)n(CC3CCC(C(=O)N4CCOCC4)CC3)c(=O)c3sccc32)c1 (stereo not drawn)	-13.6%	x	i	-28.4%	x	-7.8%
COc1ccc(OCC(O)Cn2c(=N)n(CCN3CCCCC3)c3ccccc32)cc1 (stereo not drawn)	-33.4%	-1.2	u	-53.2%	-3.3	u
C=CC[C@@H](CC(=O)N(CCO)Cc1ccccc1)C(=O)N[C@H](COC(=O)[C@@H](CC=C)Cc1ccc(F)cc1)Cc1c[nH]c2ccccc12	0.0%	0.0	u	-12.9%	-20.8	u
CC(Oc1ccccc1)C(=O)NCC1Cc2cc(F)cc(-c3ccccn3)c2O1 (stereo not drawn)	x	x	i	x	x	x
Nc1nc(=S)c2[nH]cnc2[nH]1	3.98µM*!	-5.4	u	1.41µM*	-4.8	u
Cc1ccc(C)c(NC(=O)CSc2n[nH]c(-c3ccccn3)n2)c1	17.8µM*	-92.1*	u	-4.2%	-77.4*	-20.5%
CCOC(=O)Cc1nnc(NC(=O)Nc2ccccc2)s1	2.3%	4.9	i	2.6%	1.9	4.6%
NC(CCc1ccccc1)c1csc(NC(=O)Nc2cccc(Cl)c2)n1 (stereo not drawn)	20µM*	-9.0	28.2µM*	15.8µM*	-7.6	u
O=C(CSc1n[nH]c(-c2ccccn2)n1)Nc1cccc(Cl)c1	10µM*	-96.8*	i	-17.1%	-92.5*	u
O[C@H]1C[C@H](c2ccccc2)N(Cc2cccs2)C[C@@H]1n1cc(-c2ccc(F)cc2)nn1	15.8µM*	-9.3	31.6µM*	11.2µM*	-11.3	u
CC(=O)Nc1cc2c(cc1Cl)-c1ccccc1C2	27.5%	21.8	i	8.0%	-2.1	-2.5%
O=C1c2ccccc2C(=O)c2cc(S(=O)(=O)Nc3ccccc3)ccc21	-20.1%	-29.3	i	-104.4%	u	20µM*
SMILES	ATXN2 expr inh	CtBP-E1A inh	S2 tox	HepG2 viability	Six1-Eya2 inh	TGFb inhibitor
CCOc1ccc2nc(N/C(N)=N/C(=S)Nc3ccc(C)c(C)c3)nc(C)c2c1	-15.9%	-9.7	i	0.4%	2.6	-2.9%
Cc1c(CCOC(=O)C2C3CC4CC(C3)CC2C4)sc[n+]1CC(=O)c1ccc(Br)cc1 (stereo not drawn)	-33.4%	-17.0	x	-107.3%	-7.9	u
Nc1[nH]c(C(=O)c2ccccc2)c(-c2ccccc2Br)c1C(=O)NCCc1c[nH]c2ccccc12	u	-0.9	20µM*	x	-15.5	x
COc1ccc(-c2n[nH]c(C)c2-c2cnn(-c3ccccc3)c2)c(O)c1C	u	-17.3	i	-103.5%	-8.2	12.6µM*
COc1ccc(NC(=O)CN2C(=O)COc3ccc(S(=O)(=O)N4CCOCC4)cc32)cc1Cl	5.3%	-92.0*	i	5.3%	5.9	11.5%
COc1ccc(-n2c(CCNC(=O)c3ccccc3C(F)(F)F)nnc2SC)cc1	x	x	i	x	x	x
CC1CCC(C(C)C)C(OC(=O)Cn2c(-c3ccc(Cl)cc3)[n+](C)c3ccccc32)C1 (stereo not drawn)	u	-1.1	u	11.2µM*	-2.1	u
Nc1ccc(C(=O)NN2C(=O)[C@H](Cl)C2c2ccc(Cl)cc2)cc1 (stereo partly drawn)	u	13.0	13.4µM*	-87.8%	-6.9	0.0%
Cc1coc2c(C)c3oc(=O)c(CC(=O)N[C@@H](CC(C)C)C(=O)O)c(C)c3cc12	-2.1%	-4.0	i	-15.0%	-3.0	-12.6%
Cc1c(-c2ccc(O)cc2)n(Cc2ccc(OCCN3CCCCCC3)cc2)c2ccc(O)cc12	17.8µM*!	x	15.8µM*!	x	x	x
Oc1ccc(Br)cc1C1C=C(c2ccc3c(c2)OCO3)NC(c2ccc(Br)cc2)N1 (stereo not drawn)	x	x	x	-56.8%	x	u
O=C(COC(=O)CCc1ccccc1)Nc1cc(S(=O)(=O)N2CCOCC2)ccc1N1CCCC1	-1.6%	4.7	i	1.3%	-5.1	6.9%
CCOc1ccc2nc(NC3=NC(c4ccc(OC)cc4)CC(=O)N3)nc(C)c2c1 (stereo not drawn)	8.91µM*	3.0	8.91µM*	-100.8%	-12.8	u
S=C1NC2=C(CCC/C2=C\c2ccc(Cl)cc2)C(c2ccc(Cl)cc2)N1 (stereo not drawn)	13.9%	-7.4	i	8.7%	-10.3	17.8µM*
